High-throughput results as filed in PubChem.
FLuc modulator – counter-screen for miR-21 project: firefly luciferase inhibitors or activators. P08659. purified FLuc, Km substrates, luminescence inhibition. Potency, µM (series often up to 57.5 µM), for inactives: at the highest dose activity change, negative = inhibition, actives largely listed as inhibitors. 360,000 compounds, 6.9% hits. AID 588342;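 further: plate controls were vehicle for no effect and reference inhibitor for full effect; nearly all actives have a fitted effect of over 55% in size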
Target sequence (P08659 whole entry, looked up): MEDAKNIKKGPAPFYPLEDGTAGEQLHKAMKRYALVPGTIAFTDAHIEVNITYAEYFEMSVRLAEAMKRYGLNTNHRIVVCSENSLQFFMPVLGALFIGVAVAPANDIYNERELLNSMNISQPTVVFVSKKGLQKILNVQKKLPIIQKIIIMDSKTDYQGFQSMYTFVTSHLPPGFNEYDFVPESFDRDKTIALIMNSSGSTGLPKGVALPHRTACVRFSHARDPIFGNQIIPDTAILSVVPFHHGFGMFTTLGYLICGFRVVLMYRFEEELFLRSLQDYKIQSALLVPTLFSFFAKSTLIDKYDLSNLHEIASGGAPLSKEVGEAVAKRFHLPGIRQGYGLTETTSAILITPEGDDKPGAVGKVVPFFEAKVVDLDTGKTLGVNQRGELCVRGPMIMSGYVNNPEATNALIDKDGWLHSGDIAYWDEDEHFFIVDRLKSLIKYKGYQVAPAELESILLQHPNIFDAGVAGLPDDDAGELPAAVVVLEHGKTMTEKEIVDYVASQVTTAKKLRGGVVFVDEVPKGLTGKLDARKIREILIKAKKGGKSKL
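Biochemical qHTS of compounds, final roughly 60 µM downward over six points, against 10 nM purified firefly luciferase using Km concentrations of substrates (10 uM D-luciferin, 10 uM ATP) in Tris acetate pH 7.5 buffer; luminescence output.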
NPC1 promoter act – NPC1 promoter activation; Huh7 NPC1 promoter luciferase reporter, 24 h; 320,000 compounds, 2.4% hits; Potency, µM (doses to about 9.22 µM), for inactives: at the highest dose activation, hits mostly activators; further: % of control where 0% means no effect; nearly all actives have a fitted effect of over 60% in size
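Huh7 reporter cells (NPC1 promoter driving luciferase) are dosed with compound for 24 h at 37 °C, 5% CO2; luciferase detection reagent is then added and luminescence measured after 10 min at ambient temperature.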
SMN2 splice enh – SMN2 splice variant enhancement; HEK293 SMN2-luciferase splicing reporter, luminescence, 30-36 h; Potency, µM (highest dose often 46.1 µM), without a hit: top-dose activity change, positive = activation, hits mostly activators; 210,000 compounds, 2.8% hits; further: % of control where 0% means no effect; nearly all actives have a fitted effect of over 55% in size
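HEK293 cells carry an SMN2 minigene-luciferase reporter in which exon 7 inclusion puts luciferase in frame. Cells were seeded at 2000 cells/well, attached for 10-12 hours, then exposed to compounds for 30-36 hours at 37C before ONE-Glo luminescence.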
Luc counter – Kinase-Glo luciferase inhibition (counter-screen); Kinase-Glo luciferase, ATP luminescence, 8 min; Potency, µM (highest dose often 38.3 µM), for inactives: at the highest dose activity change, negative = inhibition, usual class: inhibitors; 200,000 compounds, 0.28% hits; further: on the % scale 0 is the no-effect control and ±100 the full control effect; nearly all actives have a fitted effect of over 60% in size
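Compound is pinned into ATP-containing buffer (10 uM ATP, imidazole pH 7.2, 7 mM MgCl2). Kinase-Glo luciferase reagent is then added. Light output is recorded following an 8-min room-temperature incubation.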
ELG1 genotox – induces genotoxicity in HEK293T cells with luciferase-tagged ELG1; AID 504466; HEK293T ELG1-luciferase reporter, luminescence, 16 h; 330,000 compounds, 1.3% hits; Potency, µM (titrated, usually from 46 µM), inactives show at the highest dose activity change, positive = activation, hits mostly activators; further: % of control where 0% means no effect; nearly all actives have a fitted effect of over 60% in size
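ELG1-luciferase HEK293T cells, 2,000/well; compound pinned in; 16 hr, 37 °C, 5% CO2; ONE-Glo, 30 min RT; luminescence on CCD imager.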
Rab9 promoter act – activates the Rab9 promoter | Huh7 Rab9 promoter-luciferase reporter, luminescence, 24 h | Potency, µM (highest dose often 9.22 µM), inactives show at the highest dose activation, negative = inhibition, actives largely listed as activators | 320,000 compounds, 2.8% hits; further: % of control where 0% means no effect; nearly all actives have a fitted effect of over 60% in size
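Steps: seed 1500 Huh7 Rab9-luc cells per well, rest 2 h at 37 °C; add compound in DMSO; incubate 24 h; add luciferase reagent, 10 min ambient; read luminescence.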
An asterisk follows results filed as active; ? = inconclusive; · = no result shown; [ ] = remark or other dose. In the library only some 7.5% were active in any assay of this set; here they are far more common. The call rests on the fitted dose curve; in most records, active means well fitted curve in the direction sought with a large enough effect; inconclusive means small, poorly fitted or top-dose-only effect, or another doubt; inactive means no such curve, though single readings can be large; an effect the other way counts as inactive or inconclusive. Potency means the concentration at half of the fitted maximal effect.

SMILES | FLuc modulator | NPC1 promoter act | SMN2 splice enh | Luc counter | ELG1 genotox | Rab9 promoter act
COC(=O)c1ccc(-c2nc(O)c(C)s2)cc1 | 9.5µM* | -4% | 3% | -1% | 11% | 0%
COc1ccc(S(=O)(=O)N(C)C)cc1NC(=O)CCCSc1ccccc1 | -5% | 2% | · | · | -10% | -2%
CC(=O)Nc1c(C(=O)Nc2ccccc2F)oc2ccccc12 | -3% | · | 9% | · | · | ·
CCCCCC(=O)N1CC2(CC(c3cccc(NC(=O)COc4ccc(Cl)cc4)c3)=NO2)C[C@@H]1C(N)=O (stereo partly specified) | 13µM* | -1% | · | · | -10% | -5%
NNc1nc(-c2ccccc2)cs1 | ? | 14% | -48% | -3% | ? | 16%
CCSc1nnc(NC(=O)c2ccco2)s1 | ? | 25% | 11µM* | -9% | ? | ?
CCn1cc(/C=C(\NC(=O)c2cc(OC)c(OC)c(OC)c2)C(=O)NCCCn2ccnc2)c2ccccc21 | -3% | · | 10% | · | · | ·
Cc1cc(-n2nc3ccccc3n2)c(O)c([N+](=O)[O-])c1 | 2% | 2% | · | · | 0% | -5%
CC(=O)Nc1ccc(-c2csc(Nc3ccc(Cl)cn3)n2)cc1 | -20% | -3% | -42% | -7% | -4% | -4%
CCCCOc1ccc(CSc2ncn[nH]2)cc1 | 7.6µM* | ? | 10% | -4% | 14% | ?
Cc1ccc(C(=O)NCC(=O)OCc2c(F)cccc2Cl)cc1 | 12µM* | 2% | · | · | 13% | 0%
Fc1ccc2nc(Nc3nc4c(F)cccc4s3)sc2c1 | 9.5µM* | ? | ? | -2% | 2% | ?
O=c1c2ccccc2cnn1-c1ccc(Br)cc1 | 3.4µM* | 0.71µM* | 2.8µM* | -12% | ? | 1.6µM*
O=C(c1cc(C(F)(F)F)cc(C(F)(F)F)c1)N1CCC2(CC1)CCN(c1ccccn1)CC2 | · | · | -45% | -3% | · | ·
N/C(=N\OC(=O)c1ccc(Cl)cc1)c1ccn[nH]1 | 3µM* | 1.3µM* | · | · | 2.6µM* | 1.6µM*
Cc1ccc(COc2ccc3oc(-c4ccccc4)c(C(=O)O)c3c2)cc1 | 11µM* | · | 11% | · | · | ·
CC(=O)Nc1ccc(NC(=O)c2cc(-n3cnnc3)ccc2Cl)cc1 | 0% | -7% | -6% | 0% | -2% | 0%
O=C(Nc1nccs1)c1ccc(N2C(=O)[C@@H]3[C@H](C2=O)[C@H]2C=C[C@@H]3C2)cc1 | 27µM* | 2.5µM* | · | · | ? | 3.5µM*
COc1cc(OC)cc(-c2cc(NC(C)=O)n[nH]2)c1 | ? | 2% | 13% | 6% | 10% | -2%
c1cncc(Nc2nc(-c3ccncc3)cs2)c1 | ? | 6% | -2% | -3% | -3% | 1%
O=C(N/N=C/c1cc(Br)ccc1O)c1cccc(N2CCCC2=O)c1 | 17µM* | -24% | -90% | 0% | ? | -30%
COc1cc(C(=O)NNC(=O)c2ccc3c(c2)OCCO3)cc(OC)c1OC | · | · | · | · | 1% | ·
Cc1ccc(C)c(NS(=O)(=O)c2cc(C(=O)NCc3ccccn3)ccc2C)c1 | 2% | -2% | · | · | -3% | -51%
NC(=O)N/N=C/c1ccccc1OCc1cccc2ccccc12 | 1% | -6% | · | · | ? | 4%
COc1ccc(S(=O)(=O)n2ccc(-c3ccc(OCCN(C)c4ccccn4)cc3)n2)cc1 | 1% | -13% | -36% | -2% | -10% | -15%
SMILES | FLuc modulator | NPC1 promoter act | SMN2 splice enh | Luc counter | ELG1 genotox | Rab9 promoter act
CCC(=O)NCCc1nc2cc(NC(=O)c3ccco3)ccc2n1C | 17µM* | ? | · | · | ? | ?
CCc1ccc(C(=O)COC(=O)c2cccnc2Cl)cc1 | 0.43µM* | 1% | 20% | -25% | -2% | 7%
Cn1c(N)nc2c(nc(OCc3ccccc3)n2[C@@H]2O[C@H](CO)[C@@H](O)[C@@H]2O)c1=O | · | · | -6%[9.22 µM] | -4%[7.66 µM] | · | ·
CCOc1ccc(S(=O)(=O)N(CC(=O)NCc2ccncc2)c2ccc(C)cc2)cc1 | 2% | -2% | · | · | -26% | 5%
COc1ccc(NC(=O)c2ccc(C)cc2)c(OC)c1 | 5.4µM* | ? | 18µM* | -2% | ? | ?
CN(Cc1nc2c(s1)CCCC2)C(=O)CCc1nnc(-c2ccccc2)o1 | ? | 14% | · | · | 16% | 23%
Cc1cc(N/N=C/c2ccccc2)nc(NCc2ccccc2)n1 | 6µM* | -2% | -4% | -2% | 0% | 3%
COc1ccc(C(=O)COC(=O)c2sc(C)nc2C)cc1F | · | · | · | · | -1% | ·
O=C(OCC(=O)N1CCCCC1)c1cc2ccccc2cc1O | 24µM* | 12% | -5% | -5% | ? | 12%
Cc1cc(C(=O)COC(=O)C(C)NC(N)=O)c(C)n1Cc1ccco1 (stereo unspecified) | 13µM* | 5% | 4% | -2% | 17% | 28%
COc1ccc(-c2nc3nc(C)cc(C)n3n2)cc1 | 11µM* | ? | 13µM* | -18% | ? | ?
Cc1ccc(/C(N)=N/OC(=O)/C=C/c2ccccc2)cc1 | 24µM* | 0% | -6% | -5% | 13% | 12%
Cc1cccc(NC(=O)NC2CCCCCCC2)c1C | ? | 19% | · | · | 18% | 26%
N/C(Cn1cncn1)=N\OC(=O)c1ccc(Cl)cc1 | 4% | -3% | -2% | -1% | 4% | 2%
O=C(NC1CCCC1)c1cnn(-c2ccc(F)cc2F)c1C1CCNCC1 | 0% | · | · | · | · | ·
COc1cccc(C(=O)NCC(=O)N/N=C/c2cccnc2)c1 | 3% | -2% | · | · | 2% | 0%
CCOc1ccccc1OCC(=O)Nc1cccc(S(=O)(=O)N2CCCCCC2)c1 | 1% | 7% | · | · | -1% | 0%
Cn1c(Cl)c(C(=O)Nc2ccccc2)c2ccccc21 | 15µM* | ? | -4% | -8% | 3% | 2%
O=C(Nc1cccnc1Cl)c1cc2ccccc2o1 | 5.4µM* | 1.6µM* | · | · | 9.2µM* | 1.3µM*
Cc1cc(C)nc(Nc2cccc3ccccc23)n1 | -4% | 5% | · | · | 0% | -2%
CC(C)(C)c1ccc(C(=O)N2CCC(C(=O)NCc3ccco3)CC2)cc1 | -18% | 10% | 2.5µM* | -1% | 6% | 11%
Cc1coc2cc3oc(=O)c(CC(=O)N4CCCCC4)c(C)c3cc12 | -1% | · | -3% | · | · | ·
